An excerpt weighted towards active compounds, which were near 3.1% of everything screened.
RAD54 inh = inhibitors of human RAD54 branch migration, primary screen, biochemical, fluorescence, single point | inhibition, % at 10.4 µM | 360,000 compounds, 0.14% hits | DNA repair and recombination protein RAD54-like (Homo sapiens), Q92698 | AID 602329, 2012 | RAD54 Holliday junction branch migration, FAM/BHQ fluorescence;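 active = mean normalized replicate activity at least 40 and at least half of replicates scoring 40 or more; inconclusive = only one of the two criteria met; inactive = mean below 40 and under half of replicates reaching 40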;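 note: inhibitors cause a drop in the FAM fluorescence signal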
Target sequence (Q92698 whole entry, looked up): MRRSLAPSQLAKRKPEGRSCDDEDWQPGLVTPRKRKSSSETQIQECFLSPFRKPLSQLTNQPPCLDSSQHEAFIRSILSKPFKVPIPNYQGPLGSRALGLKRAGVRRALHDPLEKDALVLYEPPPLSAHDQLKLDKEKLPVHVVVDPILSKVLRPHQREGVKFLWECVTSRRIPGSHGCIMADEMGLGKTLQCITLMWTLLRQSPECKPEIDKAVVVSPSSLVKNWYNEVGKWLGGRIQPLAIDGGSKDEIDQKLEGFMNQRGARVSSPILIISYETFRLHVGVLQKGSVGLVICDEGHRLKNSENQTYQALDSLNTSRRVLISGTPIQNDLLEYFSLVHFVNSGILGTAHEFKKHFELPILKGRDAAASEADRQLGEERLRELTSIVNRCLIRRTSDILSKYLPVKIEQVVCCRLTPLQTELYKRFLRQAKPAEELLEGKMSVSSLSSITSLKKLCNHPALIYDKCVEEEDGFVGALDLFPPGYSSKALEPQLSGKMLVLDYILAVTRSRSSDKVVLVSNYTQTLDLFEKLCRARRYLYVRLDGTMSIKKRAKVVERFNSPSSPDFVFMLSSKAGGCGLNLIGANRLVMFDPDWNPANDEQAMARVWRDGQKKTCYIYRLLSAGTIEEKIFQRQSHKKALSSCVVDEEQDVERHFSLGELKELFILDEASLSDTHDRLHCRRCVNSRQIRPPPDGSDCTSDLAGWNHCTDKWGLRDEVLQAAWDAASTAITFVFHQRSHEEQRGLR
RAD52 anneal inh = RAD52 DNA annealing inhibitors, primary screen, biochemical, FRET, single point, set 2; recombinant RAD52 DNA annealing, FRET fluorescence; AID 651710, 2012; 360,000 compounds, 0.46% hits; inhibition, % at 18.7 µM;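 active = every replicate showing at least 50% inhibition; inconclusive = mean inhibition at least 50% but not in every replicate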
INS-1E GSIS act = GLuc luminescence reporter in INS-1E cells, primary screen for activators of glucose-dependent secretion of insulin; INS-1E GLuc reporter insulin secretion, 2-3 h; AID 743287, 2014; activation, % at 16.6 µM; 370,000 compounds, 0.61% hits;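 active = lowest replicate activation of at least 40%, so every replicate reaches that level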
DENV2 CPE rescue = inhibitors of DENV2 cytopathic effect, primary screen, cell-based, plate reader, single concentration; DENV2-infected cells, cytopathic effect rescue; CPE inhibition, % at 9.99 µM; 350,000 compounds, 1.7% hits; in the data active = CPE inhibition above about 20%, passing the limit was not always enough; inconclusive = no clear call, values can overlap the other calls; tested in BHK-21 cells
AF4-AF9 inh = inhibitors of AF4 peptide binding to AF9, primary screen, biochemical, AlphaScreen, biotin-AF4 peptide, FLAG-AF9, single point; AID 651704, 2012; 350,000 compounds, 0.47% hits; inhibition, % at 10 µM;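 active = every replicate reaching a set inhibition limit, whatever the replicate mean, cut at about 25% in these data; inconclusive = mean inhibition reaches that limit but some replicates miss it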
dFosB act = activators of delta FosB homodimer, primary screen, biochemical, fluorescence polarization, TAMRA-CDK5 oligo, single point; Protein FosB (Mus musculus), P13346; purified delta FosB; percent of positive-control signal above neutral wells; activation, % at 25 µM; 340,000 compounds, 0.99% hits; AID 493131, 2011;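 active = mean activation above about 17%, with every replicate also reaching it, limit read from the data, passing the limit was not always enough; inconclusive = only one of the two conditions met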
Large screens that a line does not name were inactive.

COc1ccc(S(=O)(=O)N(C)C[C@@H]2Oc3ccc(NS(C)(=O)=O)cc3CC(=O)N([C@@H](C)CO)C[C@H]2C)cc1	DENV2 CPE rescue 48 (no result: dFosB act)
Cc1cccc(CCNC(=O)Cc2ccc(NC3=NC4CS(=O)(=O)CC4S3)cc2)c1 (stereo not drawn)	AF4-AF9 inh 47
FC(F)(F)c1ccc(Cl)c(-n2c(Cc3cccs3)n[nH]c2=S)c1	INS-1E GSIS act 41
CO[C@H](CN(C)Cc1nccs1)[C@H](C)CN([C@@H](C)CO)S(=O)(=O)c1ccc(C)cc1	none (no result: dFosB act)
O=C1c2ccccc2-c2onc3c(N4CCN(CCO)CC4)cc(N4CCN(C(=O)c5ccco5)CC4)c1c23	AF4-AF9 inh 76
Cc1cccc(C(=O)c2ccccc2C(=O)O)c1O	none (no result: RAD52 anneal inh, INS-1E GSIS act, DENV2 CPE rescue, AF4-AF9 inh)
COc1cccc(NC(=O)N2CC[C@@H]3[C@H]2c2cc(-c4cccc(OC)c4)ccc2N(C)[C@H]3CO)c1	DENV2 CPE rescue 68 (no result: RAD54 inh, dFosB act)
CN1c2ccc(-c3cccc(F)c3)cc2[C@H]2[C@H](CCN2C(=O)c2ccccc2F)[C@H]1CO	DENV2 CPE rescue 69 (no result: dFosB act)
CN=c1scc(C)n1/N=C/c1ccc(O)c(O)c1O	none (no result: RAD52 anneal inh, INS-1E GSIS act, DENV2 CPE rescue, AF4-AF9 inh)
CCC(=O)N1[C@@H](CO)[C@H](c2ccc(-c3ccccc3)cc2)[C@@H]1CNC(=O)COC	none (no result: RAD52 anneal inh, AF4-AF9 inh, dFosB act)
COc1cc(C(=O)C(=O)c2ccc(OC)c(OC)c2)ccc1O	INS-1E GSIS act 45 (no result: RAD54 inh)
COc1ccc(/C=N\NC(=O)c2ccccc2F)cc1COc1ccc(F)cc1F	none
Nc1cc(=O)[nH]c(SCC(=O)Nc2cc(S(=O)(=O)N3CCOCC3)ccc2Cl)n1	none (no result: RAD54 inh, INS-1E GSIS act)
Cc1noc(C)c1NC(=O)Nc1cccc2c1O[C@H](CN(C)C(=O)NC1CCCCC1)[C@@H](C)CN([C@@H](C)CO)C2=O	none (no result: dFosB act)
Cc1c(C)c2cc(Cl)c(OCC(=O)NCCCN3CCCC3=O)cc2oc1=O	DENV2 CPE rescue 44 (no result: INS-1E GSIS act, dFosB act)
O=C(Nc1cccc(S(=O)(=O)C(F)(F)F)c1)[C@H]1C[C@H](O)[C@@H](CO)O1	none (no result: dFosB act)
Cc1ccc(S(=O)(=O)Nc2ccc3c(c2)C(=O)N([C@H](C)CO)C[C@H](C)[C@@H](CN(C)C(=O)c2ccncc2)OCCCC[C@H](C)O3)cc1	none (no result: RAD52 anneal inh, AF4-AF9 inh, dFosB act)
COc1cccc(-c2ccc(C3[C@H]4CNC[C@@H]3N4C(=O)Nc3ccccc3F)cc2)c1 (stereo partly drawn)	none (no result: RAD54 inh, RAD52 anneal inh, AF4-AF9 inh, dFosB act)
COc1ccc(-c2ccc3c(c2)[C@@H]2[C@@H](CCN2S(=O)(=O)c2ccc(F)cc2)[C@@H](CO)N3C)cc1	RAD52 anneal inh 90 (no result: RAD54 inh, dFosB act)
CO[C@@H]1CC[C@H]2CCN(C)C(=O)[C@H](C)[C@H](OC)CN(C)C(=O)c3cc(C#N)ccc3OC[C@H]1O2	none (no result: dFosB act)
CC(C)N1CCN(c2ccc(OC[C@H]3CO[C@](Cn4cncn4)(c4ccc(Cl)cc4Cl)O3)cc2)CC1	AF4-AF9 inh 36
O=C1CC(C(=O)Nc2ccc(Cl)cc2)n2ncnc2N1 (stereo not drawn)	none (no result: RAD54 inh)
c1cncc(-c2cnc3ccccc3c2)c1	none
OCCN1CNC(=S)NC1	none
CC(C)(C)[S@](=O)N1Cc2cc(C(=O)NCCc3ccncc3)nc(-c3cccc(-c4ccncc4)c3)c2[C@@H]1CCO	none (no result: dFosB act)
C[C@H](CO)N1C[C@H](C)[C@@H](CN(C)S(=O)(=O)c2cccs2)OCCCC[C@H](C)Oc2ccc(NS(=O)(=O)c3ccc(F)cc3)cc2C1=O	none (no result: dFosB act)
COc1ccccc1N1C(=O)C2CCC(c3ccccc3)CC2C1=O (stereo not drawn)	DENV2 CPE rescue 23.3
CC(C)C[C@@H](CN=[N+]=[N-])N1CCN(CC(C)C)CCC1=O	DENV2 CPE rescue 87
CC(C)N(C[C@@H]1[C@H](c2ccccc2)[C@@H](CO)N1S(C)(=O)=O)C(=O)CN(C)C	DENV2 CPE rescue 55 (no result: dFosB act)
Clc1ccc2c(N/N=C/c3ccc(Br)cc3)ccnc2c1	dFosB act 33.9 (no result: INS-1E GSIS act)
CN1CCCCN2[C@H](CO)[C@H](c3ccc(/C=C/c4ccccc4)cc3)[C@H]2C1	RAD52 anneal inh 77 (no result: dFosB act)
CCOc1c(Br)cc(CNc2ccc(N3CCN(C(C)=O)CC3)cc2)cc1OC	AF4-AF9 inh 27
C[C@@H](C(=O)NCCc1ccccc1)N1C(=O)N2CCc3c([nH]c4ccccc34)[C@@]2(C)C1=O	DENV2 CPE rescue 37
